From PubChem BioAssay (NCATS)
Active and inactive are the calls of the source. Calls follow the shape of the dose curve; as a rule, active = well fitted curve in the direction sought with a large enough effect; inactive = no such curve, though single readings can be large or run the other way.

Target: Alpha-galactosidase (Coffea arabica) (UniProt Q42656)
Test: Counterscreen for Glucocerebrosidase Inhibitors: qHTS Assay for Coffee Bean alpha-Galactosidase at pH 5.9 (AID 998)
Conditions: coffee bean alpha-galactosidase enzyme assay; series mostly up to 76.9 µM
Outline: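 Compounds were titrated from 0.7 nM to 77 uM against green coffee bean alpha-galactosidase (2 nM) using 80 uM fluorogenic 4-methylumbelliferyl substrate. After 20 min at room temperature, reactions were stopped at pH 10 and read by fluorescence.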

Sequence of Alpha-galactosidase (Coffea arabica) (Q42656 whole entry, looked up): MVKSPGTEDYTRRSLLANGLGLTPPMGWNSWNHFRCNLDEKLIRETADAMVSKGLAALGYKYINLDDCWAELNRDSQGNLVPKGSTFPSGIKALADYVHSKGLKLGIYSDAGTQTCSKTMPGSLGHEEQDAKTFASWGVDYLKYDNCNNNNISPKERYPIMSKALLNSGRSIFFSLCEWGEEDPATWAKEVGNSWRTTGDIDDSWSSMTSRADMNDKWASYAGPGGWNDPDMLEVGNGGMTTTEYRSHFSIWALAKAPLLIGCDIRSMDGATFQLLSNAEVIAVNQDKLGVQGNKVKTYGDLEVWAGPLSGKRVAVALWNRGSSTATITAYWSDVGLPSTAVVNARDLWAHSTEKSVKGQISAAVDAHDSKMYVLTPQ

| SMILES | outcome |
| --- | --- |
| CN1CCC[C@@H]1c1cccnc1 | inactive |
| Cc1ccc(Cl)c(Nc2ccccc2C(=O)O)c1Cl | inactive |
| C1COC(NC(C2CC2)C2CC2)=N1 | inactive |
| Nc1ccc(S(=O)(=O)Nc2ccnn2-c2ccccc2)cc1 | inactive |
| O=c1[nH]cnc2[nH]ncc12 | inactive |
| CN(C)CCOC(=O)COc1ccc(Cl)cc1 | inactive |
| O=C(O)CCCCCCCC(=O)O | inactive |
| CN=C(NC#N)NCCSCc1nc[nH]c1C | inactive |
| CC(=O)OCC(=O)[C@@]1(O)CC[C@H]2[C@@H]3CCC4=CC(=O)CC[C@]4(C)[C@H]3C(=O)C[C@@]21C | inactive |
